According to PubChem BioAssay (NCATS):
The source made the active and inactive calls. The call rests on the fitted dose curve; in most records, active means well fitted curve in the direction sought with a large enough effect; inconclusive means small, poorly fitted or top-dose-only effect, or effect the other way, or another doubt; inactive means no such curve, though single readings can be large or run the other way.

molecular target: Beta-2 adrenergic receptor (Homo sapiens) (UniProt P07550); test: qHTS validation assay of beta-arrestin-biased ligands of beta2-adrenergic receptor (AID 485366); conditions: cell-based beta-arrestin recruitment to ADRB2, qHTS; series mostly up to 46.1 µM
Sequence (P07550 whole entry, looked up): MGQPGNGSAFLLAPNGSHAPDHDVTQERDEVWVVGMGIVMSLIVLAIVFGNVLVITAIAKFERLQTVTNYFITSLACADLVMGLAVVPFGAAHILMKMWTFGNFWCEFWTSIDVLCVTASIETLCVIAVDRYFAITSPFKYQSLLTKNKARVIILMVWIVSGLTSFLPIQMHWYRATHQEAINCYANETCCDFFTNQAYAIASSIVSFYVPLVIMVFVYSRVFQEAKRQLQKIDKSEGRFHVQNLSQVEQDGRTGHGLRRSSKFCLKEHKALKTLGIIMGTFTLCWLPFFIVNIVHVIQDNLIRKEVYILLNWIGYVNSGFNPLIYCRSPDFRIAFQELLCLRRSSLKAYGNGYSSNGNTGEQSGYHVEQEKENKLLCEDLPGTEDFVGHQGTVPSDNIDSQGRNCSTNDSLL
Excerpt: NIH Molecular Libraries Probe Production Network [MLPCN]
NIH Chemical Genomics Center [NCGC]
PI: Bryan Roth and Bob Lefkowitz
The concept of biased agonism is an emerging concept of molecular pharmacology which proposes that seven transmembrane receptors (7TMRs) or G protein-coupled receptors (GPCRs), exist in multiple signaling conformations and complexes and that ligands (either agonists or antagonists) can induce signaling biased responses for distinct signal transduction cascades.
Furthermore, accumulating evidence over the last decade has drawn attention to a novel function of beta-arrestins as signal transducers that scaffold various signaling molecules upon activation of 7TMRs. […] This beta-arrestin-biased signaling presumably leads to distinct physiological outcomes from those by G protein activation.
Additionally, the active receptor conformations which […] on this beta-arrestin signaling are likely different from those activating G protein signaling
The goal of this screening project will be to discover and optimize novel beta-arrestin-biased ligands for beta2-AR signaling. A luminescent cell-based assay for beta2-AR-mediated agonism, known as the Tango assay, has been validated in which ligand binding of a recombinant beta2-AR and subsequent recruitment of a recombinant beta-arrestin lead to the release of the transcriptional activator tTA, which upregulates transcription of a tTA-responsive luciferase gene. […] Compounds were screened as a concentration-titration series that ranged from 46 microM to 0.6 nM.
NCGC Assay Protocol Summary:
Tango cells were dispensed into white, solid, tissue-culture-treated 1536-well plates at 1500 cells/well in DMEM, containing 1% fetal bovine serum (FBS). Then, 23 nL of compounds or DMSO were delivered to each well using a pin tool. Plates were incubated at 37 degrees C, 5% CO2 for 18 hr. Then 2.5 uL luminescent substrate mix (in-house prepared: 150 mM Tris-Cl, pH 7.6, 3 mM MgCl2, 1% Triton X-100, 5 mM DTT, 0.5 mM CoA, 0.15 mM ATP, 0.44 mM D-luciferin, final concentrations) was added to each well. Plates were then incubated for 15 minutes at room temperature, and subsequently measured on a ViewLux plate reader for luminescent signal using a clear filter with a 10 second exposure and 2x binning. The %Activity was determined from the corrected luminescence values.
Concentration-response curves were fitted to the signals arising from the resulting luminescence. The concentration-effect curves were then classified based on curve quality (r2), response magnitude and degree of measured activity, and compounds were subsequently categorized based on their curve class.
Keywords: biased agonism, beta2-AR, beta-arrestin, GPCR, 7TMR, Tango, luminescence, MLSMR, MLPCN, NIH Roadmap, qHTS, NCGC

| Compound | outcome |
| --- | --- |
| O=C1CCC(c2ccc(-n3ccnc3)cc2)=NN1 | inactive |
| N[C@@H](Cc1cnc[nH]1)C(=O)O | inactive |
| Oc1ccc(O)cc1 | inactive |
| CNCCC(Oc1ccccc1C)c1ccccc1 (stereo not drawn) | inactive |
| CCCC1O[C@@H]2C[C@H]3[C@@H]4CCC5=CC(=O)C=C[C@]5(C)[C@H]4[C@@H](O)C[C@]3(C)[C@]2(C(=O)CO)O1 (stereo partly drawn) | inactive |
| CC(C)C[C@H]1C(=O)N2CCC[C@H]2[C@]2(O)O[C@](NC(=O)[C@@H]3C=C4c5cccc6[nH]c(Br)c(c56)C[C@H]4N(C)C3)(C(C)C)C(=O)N12 | inactive |
| C[N+]1(CCCCC[N+]2(C)CCCC2)CCCC1 | inactive |
| C1CCc2nnnn2CC1 | inactive |
| CN1C2CCC1CC(OC(=O)c1c[nH]c3ccccc13)C2 (stereo not drawn) | inactive |
| COc1cc(NS(C)(=O)=O)ccc1Nc1c2ccccc2nc2ccccc12 | inactive |
| O=C(O)c1cc2cc(Cc3cccnc3)ccc2o1 | inactive |
| C[C@@H]1C(=O)NC2=Nc3cccc(Cl)c3CN21 | inactive |
| COC(=O)[C@H]1[C@H]2C[C@H]3c4[nH]c5ccccc5c4CCN3C[C@H]2CC[C@@H]1O | inactive |
| COc1cc2c(cc1O)CC[C@@H]1[C@@H]2CC[C@]2(C)[C@@H](O)CC[C@@H]12 | inactive |
| CC[C@H](C)C(=O)O[C@H]1CCC=C2C=C[C@H](C)[C@H](CC[C@@H]3C[C@@H](O)CC(=O)O3)[C@H]21 | inactive |
| CCCn1c(=O)[nH]c(=O)c2[nH]cnc21 | inactive |
| Nc1cc(Cl)c(NC2=NCCN2)c(Cl)c1 | inactive |
| CC(=O)O[C@H]1C[C@@H]2CC[C@@H]3[C@H](CC[C@@]4(C)[C@H]3C[C@H]([N+]3(C)CCCCC3)[C@@H]4OC(C)=O)[C@@]2(C)C[C@@H]1[N+]1(C)CCCCC1 | inactive |
| C[C@]12CC[C@@H]3c4ccc(O)cc4CC[C@H]3[C@@H]1CC[C@@H]2O | inactive |
| N[C@H](CO)C(=O)O | inactive |
| CC1(C)CCC(NC(=O)[C@@H](N)CCC(=O)O)CC1 | inactive |
| CC(C)COC(=O)OCN1C(=O)CN(CCN2CC(=O)N(COC(=O)OCC(C)C)C(=O)C2)CC1=O | inactive |
| CNCCC=C1c2ccccc2CCc2ccccc21 | inactive |
